# HEK293 viab: GF-AFC viability counterscreen for inhibitors of alpha-synuclein gene (SNCA) expression | HEK-293-SNCA-luc viability, GF-AFC fluorescence, 24 h | 0.12% of 150,000 active | Potency, µM (series often up to 57.1 µM), inactives show at the top dose activity change, negative = cytotoxicity, usual class: cytotoxic;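 note: potency is the fitted concentration of half-maximal effect; 0% = DMSO-treated cells and -100% = medium-only wells without cells; nearly all actives have a fitted effect of over 30% in size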
#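 HEK-293-SNCA-luc cells (1500/well) plated 24 h, then exposed 24 h to a dilution series; GF-AFC added 30 min at 37C, fluorescence 405/540 nm; normalised to medium-only and DMSO wells, Hill fit.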
# SNCA expr inhib: Primary qHTS assay for inhibitors of alpha-synuclein gene (SNCA) expression; HEK-293 SNCA-luciferase knock-in, luminescence, 24 h; Potency, µM (series often up to 57.2 µM), inactives show at the top dose activity change, negative = inhibition, usual class: inhibitors; 0.17% of 140,000 active; AID 1671194, 2021;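 note: potency is the fitted concentration of half-maximal effect; plate controls were DMSO cells for no effect and cell-free wells for full effect; nearly all actives have a fitted effect of over 45% in size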
# KDM5B inhibitor: Primary screen for KDM5B Histone Demethylases FDH-coupled qHTS | 2.6% of 220,000 active | Potency, µM (series often up to 57.7 µM), usual class: inhibitors | KDM5B demethylase, FDH-coupled NADH fluorescence (FDH is formaldehyde dehydrogenase); note: potency is the fitted concentration of half-maximal effect; 0% is about no effect; nearly all actives have a fitted effect of over 70% in size
# Target sequence (Q9UGL1 whole entry, looked up): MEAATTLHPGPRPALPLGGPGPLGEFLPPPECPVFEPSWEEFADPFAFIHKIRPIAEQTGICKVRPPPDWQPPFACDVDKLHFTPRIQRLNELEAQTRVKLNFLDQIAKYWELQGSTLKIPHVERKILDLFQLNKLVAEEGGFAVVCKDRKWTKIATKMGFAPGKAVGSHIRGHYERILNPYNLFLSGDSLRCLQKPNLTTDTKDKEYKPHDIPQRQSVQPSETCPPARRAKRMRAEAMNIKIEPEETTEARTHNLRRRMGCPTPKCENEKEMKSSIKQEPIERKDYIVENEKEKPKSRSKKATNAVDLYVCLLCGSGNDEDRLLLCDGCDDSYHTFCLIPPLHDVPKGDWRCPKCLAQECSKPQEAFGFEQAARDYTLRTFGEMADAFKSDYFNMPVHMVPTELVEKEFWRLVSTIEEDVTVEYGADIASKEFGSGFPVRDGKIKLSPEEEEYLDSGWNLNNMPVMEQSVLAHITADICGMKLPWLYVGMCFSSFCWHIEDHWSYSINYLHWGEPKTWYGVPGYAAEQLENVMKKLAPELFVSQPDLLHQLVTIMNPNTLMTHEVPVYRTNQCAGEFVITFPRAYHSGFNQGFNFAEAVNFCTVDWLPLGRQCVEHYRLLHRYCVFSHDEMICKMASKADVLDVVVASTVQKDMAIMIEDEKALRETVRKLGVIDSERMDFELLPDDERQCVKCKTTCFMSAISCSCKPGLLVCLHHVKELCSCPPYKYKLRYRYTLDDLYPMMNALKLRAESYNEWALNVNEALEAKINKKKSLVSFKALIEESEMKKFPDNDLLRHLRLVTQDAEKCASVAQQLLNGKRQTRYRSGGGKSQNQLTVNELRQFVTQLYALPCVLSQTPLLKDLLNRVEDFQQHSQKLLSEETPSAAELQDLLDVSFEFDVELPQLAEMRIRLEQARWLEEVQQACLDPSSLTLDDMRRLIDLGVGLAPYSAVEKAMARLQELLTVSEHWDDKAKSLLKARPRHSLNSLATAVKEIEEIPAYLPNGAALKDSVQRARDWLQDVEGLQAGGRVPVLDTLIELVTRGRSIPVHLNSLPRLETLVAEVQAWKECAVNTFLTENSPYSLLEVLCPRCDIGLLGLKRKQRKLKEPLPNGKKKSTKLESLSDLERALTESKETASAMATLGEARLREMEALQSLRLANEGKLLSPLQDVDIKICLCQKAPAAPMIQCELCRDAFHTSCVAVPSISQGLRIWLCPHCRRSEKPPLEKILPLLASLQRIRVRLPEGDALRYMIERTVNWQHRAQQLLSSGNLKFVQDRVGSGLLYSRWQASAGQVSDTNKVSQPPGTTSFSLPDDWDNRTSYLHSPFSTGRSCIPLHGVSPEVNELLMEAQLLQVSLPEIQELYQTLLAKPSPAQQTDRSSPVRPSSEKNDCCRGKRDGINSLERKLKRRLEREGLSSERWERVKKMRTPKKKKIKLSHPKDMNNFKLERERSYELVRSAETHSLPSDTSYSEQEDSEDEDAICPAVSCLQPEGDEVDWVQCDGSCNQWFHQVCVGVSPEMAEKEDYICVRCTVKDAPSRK
#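 Coupled FDH/NAD⁺ fluorescence readout. KDM5BΔAP 200 nM final; compound titration, 10 min RT preincubation; substrate mix 12.5 µM H3K4me3, 25 µM 2-OG, 50 µM Fe(II), 100 µM ascorbate, 0.25 mM NAD⁺, 0.25 U/mL FDH; ΔRFU over 30 min.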
# IP6K1 inh: Primary qHTS assay for small molecule inhibitors of Inositol hexaphosphate kinase 1 (IP6K1) | AID 1645851, 2021 | activity change, % (series mostly up to about 58 µM) | IP6K1 kinase, ADP-Glo luminescence, 2 h; stronger effect = lower value | 0.81% of 140,000 active | Inositol hexakisphosphate kinase 1 (Homo sapiens), Q92551; in the data active = activity change below about -25%; note: % is set by controls: 0 for no effect and ±100 for the full control effect
#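 ADP-Glo luminescence measures ADP made by human IP6K1 during a 2 h RT reaction with ATP/IP6 (mix at 1.3 mM/130 uM); top library doses 57.5 and 19.1 uM final.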
# IP6K1 conf: Confirmatory qHTS assay for small molecule inhibitors of Inositol hexaphosphate kinase 1 (IP6K1). AID 1645852, 2021. recombinant IP6K1 kinase, ADP-Glo luminescence, 2 h. 13% of 1,200 active. shares compounds with IP6K1 inh. Potency, µM (highest dose often 49 µM), for inactives: at the top dose activity change, negative = inhibition, actives largely listed as inhibitors; note: potency is the fitted concentration of half-maximal effect; % is set by controls: 0 for no effect and ±100 for the full control effect; nearly all actives have a fitted effect of over 65% in size
# Numbers without * were called inactive; i = inactive; ? = inconclusive; . = no result shown; [ ] = remark or other dose. Hits are enriched below; roughly 2.9% of the tested compounds scored in any of these assays. Unless noted, calls come from the whole dose curve; as a rule, active = well fitted curve in the direction sought with a large enough effect; inconclusive = small, poorly fitted or top-dose-only effect, or another doubt; inactive = no such curve, though single readings can be large; an effect the other way counts as inactive or inconclusive.
SMILES,HEK293 viab,SNCA expr inhib,KDM5B inhibitor,IP6K1 inh,IP6K1 conf
O=C(Nc1cccc(-c2ccc(N3CCOCC3)nn2)c1)Nc1ccccc1F,-21.9%,-1.3%,?,-32.1*,?
O=c1[nH]nc2n1CCN(CC1CCCCC1)CC2,1.1%,9.0%,i,5.7,.
Oc1ccccc1CN1CCNc2cnc(-c3ccccc3)cc2C1,-9.2%[87.6 µM],-14.9%[87.6 µM],?,-22.2,.
c1ccc(CN2Cc3[nH]cnc3C[C@H]2c2nc(-c3ccccc3)no2)cc1,-26.9%[87.6 µM],29.1%[87.6 µM],?,-8.3,.
Cn1cc(-c2cnc3[nH]cc(CC(=O)Nc4ccc(N5CCOCC5)cc4)c3c2)cn1,6.5%[87.6 µM],0.7%[87.6 µM],?,-17.7,.
O=C(NC[C@H](O)CO)c1ccncc1Nc1ccc(I)cc1F,-13.1%,30.2%,.,.,-2.1%
N[C@H]1CCN2C(=O)c3cc(-c4ccc5c(c4)OCO5)ccc3NC(=O)[C@H]12,-12.8%[87.6 µM],8.0%[87.6 µM],?,-30.2*,-23.2%
Cc1ccc2c(c1)cc1c(=O)n(CC(=O)N3CCCCC3)nc(C)n12,-7.8%,-1.6%,?,-27.1*,-18.8%
CC[C@H](C)[C@H](N)C(=O)N1CCC2(CCC(=O)N(Cc3ccccc3)C2)CC1,?,-7.2%,i,-39.3*,-6.2%
COC(=O)CC[C@H](NC(=O)[C@H](CC(C)C)NC(=O)OCc1ccccc1)C(=O)N[C@@H](Cc1cnc[nH]1)C(=O)N[C@@H](CC(=O)OC)C(=O)CF,-1.9%[12.5 µM],.,.,1.2,.
CCCC(=O)OCOC(=O)C1=C(C)NC(C)=C(C(=O)OC)C1c1cccc(Cl)c1Cl (centres undefined),11.6%[23.9 µM],-21.8%[25.6 µM],.,6.9,-6.5%
O=C(CCc1ccc(O)cc1)c1c(O)cc(O)cc1O,-0.8%,-7.0%,.,.,5.17µM*
O=C(Nc1noc2ccccc12)c1c(F)cccc1F,1.7%,?,i,-31.3*,?
O=C(Nc1ccccn1)C1c2ccccc2C(=O)N(Cc2ccccc2)C12CCCC2 (centres undefined),-14.8%,5.2%,i,-2.0,.
CCc1ccc(NC(=O)CN(c2cc(C)cc(C)c2)S(=O)(=O)c2c(C)[nH]c(=O)[nH]c2=O)cc1,-5.9%,8.1%,i[11.5 µM],-14.6,.
Oc1ccc(NCc2ccc(OCc3ccccc3Cl)cc2)cc1,?,-0.6%,?,-27.7*,?
C=CCn1cc2c3c(cccc31)[C@H](CC(C)C)N[C@H](C(=O)NCCC)C2,-25.4%[87.6 µM],?,?,16.4,.
O=C(COc1ccccc1)N[C@H]1CO[C@H]2[C@@H]1OC[C@@H]2n1cc(CC2CCCCC2)nn1,-13.3%[87.6 µM],-0.4%[87.6 µM],i,5.6,.
Cc1ccc(C)c(N2CCN(c3ncnc4c3nc3n4CCCC3)CC2)c1,-18.9%,23.3%,i,-29.9*,-3.0%
Cc1ccsc1/C=C/C1=NCCCN1C,-2.7%[23.9 µM],-10.4%[25.6 µM],.,-33.3*,-1.4%
CNC(=O)c1cccc(-c2cnc3[nH]cc(CC(=O)Nc4cccc(F)c4)c3c2)c1,-20.1%[87.6 µM],-22.3%[87.6 µM],i,-7.7,.
C=CCNC(=O)C(NC(=O)c1cccc(OC)c1)C1CCN(C(=O)c2ccc(F)cc2)CC1 (centres undefined),5.1%,-6.0%,i,6.8,.
Cc1ccc(Cn2c(-c3ccccc3)nc3ccccc32)cc1,9.9%,24.5%,?,-26.8*,-15.4%
COc1cccc(-n2c(-c3ccc(Cl)cc3)cc3c2CC(C)(C)CC3=O)c1,2.1%,?,i,-8.9,.
CCc1ccccc1Nc1nn2c(=O)c3ccc(C(=O)NCc4ccccc4Cl)cc3nc2s1,-19.5%,2.4%,i,-26.2*,0.9%
SMILES,HEK293 viab,SNCA expr inhib,KDM5B inhibitor,IP6K1 inh,IP6K1 conf
O=C(O)CCc1ccnc(N2CCCC2)c1,-8.7%,-8.9%,?,4.5,.
COc1ccc(-c2noc([C@@H]3Cc4nc[nH]c4CN3Cc3ccc(C)cc3)n2)cc1,?,?,?,4.7,.
COc1ccc(-c2ccc3nnc(CNC(=O)c4cccc(OC(F)(F)F)c4)n3n2)cc1,-4.8%,2.5%,?,15.4,.
CCc1ccccc1NC(=O)Nc1cccc(-c2ccc(N3CCOCC3)nn2)c1,-2.7%,58.7%,i,-26.4*,-24.1%
Cc1ccc([N+](=O)[O-])cc1S(=O)(=O)N(C)/N=C/c1cnc2ccc(Br)cn12,?,.,.,-25.4*,?
CCOC(=O)c1cccc(NC(=O)N2CC[C@@H](CC(=O)Nc3nccs3)[C@@H](CC)C2)c1,4.0%,-11.7%,i,-35.3*,?
Cc1cc(=O)c2ccccc2n1CC(=O)O,.,.,i,.,.
CC(Oc1cccc(Cl)c1)C(=O)NCc1nnc2ccc(-c3ccccc3)nn12 (centres undefined),13.1%,-13.2%,?,8.1,.
CCC1CN(C(=O)Nc2ccc(C)c(F)c2)c2ccccc2S1 (centres undefined),9.6%,-19.5%,i,-27.4*,-8.9%
O=C(c1ccccn1)N1CCCC2(C1)Nc1cccnc1NC2=NC1CCCC1 (centres undefined),-13.9%,-14.4%,?,0.0,.
COc1cc(C(C)C)c(Oc2cnc(N)nc2N)cc1I,1.9%,.,.,-29.1*,?
Cc1ccc(C(=O)Nc2nc3nc(C)cc(=O)n3[nH]2)cc1,0.5%,17.6%,i,-26.8*,-18.2%
CCCCCn1nc(C(=O)Nc2ccccc2CC)c2ccccc2c1=O,.,.,i,.,.
CCC(=O)NCc1cc2c(nc1OC)CN(C1CCCC1)C2=O,18.5%,4.1%,?,-32.8*,-9.9%
COc1cccc(CNC(=O)Nc2cccc(-c3ccc(N4CCOCC4)nn3)c2)c1,-3.0%,?,i,-38.8*,?
Cc1nn(-c2ccccc2)c(OC(=O)c2ccc(Br)cc2)c1S(=O)(=O)c1ccccc1,6.9%,-23.3%,?,-32.2*,27.7%
COc1cccc(-c2cc3c(=O)n(CCNC(=O)c4ccccc4Cl)ccn3n2)c1,-8.6%,42.6%,i,-7.9,.
CCN(CC)c1ccc(C(=O)NCc2nnc3cc(-c4nc(C5CC5)no4)ccn23)cc1,?,?,?,6.3,.
CC(C)CN(CCNC(=O)c1cn(C)c2ccc(S(=O)(=O)N3CCCC3)cc2c1=O)CC(C)C,-16.8%,32.1%,i[11.5 µM],29.0,-7.6%
Cc1n[nH]c(C)c1S(=O)(=O)N1CCN(C)CC1,.,.,i,.,.
CCCc1nn(-c2ccccc2C)c(OC(C)=O)c1-c1ccc(NC(C)=O)cc1,9.2%,-24.0%,i,19.1,.
CSc1ccc(/C=C/c2nc3ccccc3n2S(=O)(=O)c2ccc(F)c(C)c2)cc1,-5.9%,-84.3%,?,-38.8*,?

# Screening results: PubChem BioAssay, National Center for Advancing Translational Sciences (NCATS)
